Assay [1] in a line: small molecules captured by biotinylated probe aFSTL3 – biochemical, small-molecule microarray, fluorescence 635/667, stem cell growth factor project, primary screen (AID 1064).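 Further: measures binding of the biotinylated anti-FSTL3 antibody to printed compounds.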 Conditions: higher = more signal.
The nature of assay [2]: binders from COS7 lysate, DM2A8 probe, primary screen, torsin A project, cell lysate, small-molecule microarray, fluorescence 635/667 (AID 1065). The settings on record: higher = more signal, COS7 lysate expressing mutant human TOR1A.
Assay [3] can be described thus: small molecules captured by biotinylated probe aFGF2 – biochemical, small-molecule microarray, fluorescence 635/667, stem cell growth factor project, primary screen (AID 1067).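 Further: measures binding of biotinylated aFGF2 protein to printed compounds on slides; z-score merges feature fluorescence and signal-to-noise across triplicate slides.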 Conditions: higher = more signal.
Assay [4] can be described thus: small molecules captured by biotinylated probe aFGF10 – biochemical, small-molecule microarray, fluorescence 635/667, stem cell growth factor project, primary screen (AID 1071).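 Further: score merges 667 nm spot intensity and signal to noise from triplicate slides.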 Conditions: higher = more signal.
Assay [5] deals with Neurogenic locus notch homolog protein 2 (Homo sapiens) (UniProt Q04721). As to the kind of experiment: small molecules binding Notch2 protein – biochemical, small-molecule microarray, 635 nm fluorescence, stem cell growth factors, primary screen (AID 1073). The settings on record: higher = more signal.
Sequence of Neurogenic locus notch homolog protein 2 (Homo sapiens) (Q04721 whole entry, looked up, canonical isoform): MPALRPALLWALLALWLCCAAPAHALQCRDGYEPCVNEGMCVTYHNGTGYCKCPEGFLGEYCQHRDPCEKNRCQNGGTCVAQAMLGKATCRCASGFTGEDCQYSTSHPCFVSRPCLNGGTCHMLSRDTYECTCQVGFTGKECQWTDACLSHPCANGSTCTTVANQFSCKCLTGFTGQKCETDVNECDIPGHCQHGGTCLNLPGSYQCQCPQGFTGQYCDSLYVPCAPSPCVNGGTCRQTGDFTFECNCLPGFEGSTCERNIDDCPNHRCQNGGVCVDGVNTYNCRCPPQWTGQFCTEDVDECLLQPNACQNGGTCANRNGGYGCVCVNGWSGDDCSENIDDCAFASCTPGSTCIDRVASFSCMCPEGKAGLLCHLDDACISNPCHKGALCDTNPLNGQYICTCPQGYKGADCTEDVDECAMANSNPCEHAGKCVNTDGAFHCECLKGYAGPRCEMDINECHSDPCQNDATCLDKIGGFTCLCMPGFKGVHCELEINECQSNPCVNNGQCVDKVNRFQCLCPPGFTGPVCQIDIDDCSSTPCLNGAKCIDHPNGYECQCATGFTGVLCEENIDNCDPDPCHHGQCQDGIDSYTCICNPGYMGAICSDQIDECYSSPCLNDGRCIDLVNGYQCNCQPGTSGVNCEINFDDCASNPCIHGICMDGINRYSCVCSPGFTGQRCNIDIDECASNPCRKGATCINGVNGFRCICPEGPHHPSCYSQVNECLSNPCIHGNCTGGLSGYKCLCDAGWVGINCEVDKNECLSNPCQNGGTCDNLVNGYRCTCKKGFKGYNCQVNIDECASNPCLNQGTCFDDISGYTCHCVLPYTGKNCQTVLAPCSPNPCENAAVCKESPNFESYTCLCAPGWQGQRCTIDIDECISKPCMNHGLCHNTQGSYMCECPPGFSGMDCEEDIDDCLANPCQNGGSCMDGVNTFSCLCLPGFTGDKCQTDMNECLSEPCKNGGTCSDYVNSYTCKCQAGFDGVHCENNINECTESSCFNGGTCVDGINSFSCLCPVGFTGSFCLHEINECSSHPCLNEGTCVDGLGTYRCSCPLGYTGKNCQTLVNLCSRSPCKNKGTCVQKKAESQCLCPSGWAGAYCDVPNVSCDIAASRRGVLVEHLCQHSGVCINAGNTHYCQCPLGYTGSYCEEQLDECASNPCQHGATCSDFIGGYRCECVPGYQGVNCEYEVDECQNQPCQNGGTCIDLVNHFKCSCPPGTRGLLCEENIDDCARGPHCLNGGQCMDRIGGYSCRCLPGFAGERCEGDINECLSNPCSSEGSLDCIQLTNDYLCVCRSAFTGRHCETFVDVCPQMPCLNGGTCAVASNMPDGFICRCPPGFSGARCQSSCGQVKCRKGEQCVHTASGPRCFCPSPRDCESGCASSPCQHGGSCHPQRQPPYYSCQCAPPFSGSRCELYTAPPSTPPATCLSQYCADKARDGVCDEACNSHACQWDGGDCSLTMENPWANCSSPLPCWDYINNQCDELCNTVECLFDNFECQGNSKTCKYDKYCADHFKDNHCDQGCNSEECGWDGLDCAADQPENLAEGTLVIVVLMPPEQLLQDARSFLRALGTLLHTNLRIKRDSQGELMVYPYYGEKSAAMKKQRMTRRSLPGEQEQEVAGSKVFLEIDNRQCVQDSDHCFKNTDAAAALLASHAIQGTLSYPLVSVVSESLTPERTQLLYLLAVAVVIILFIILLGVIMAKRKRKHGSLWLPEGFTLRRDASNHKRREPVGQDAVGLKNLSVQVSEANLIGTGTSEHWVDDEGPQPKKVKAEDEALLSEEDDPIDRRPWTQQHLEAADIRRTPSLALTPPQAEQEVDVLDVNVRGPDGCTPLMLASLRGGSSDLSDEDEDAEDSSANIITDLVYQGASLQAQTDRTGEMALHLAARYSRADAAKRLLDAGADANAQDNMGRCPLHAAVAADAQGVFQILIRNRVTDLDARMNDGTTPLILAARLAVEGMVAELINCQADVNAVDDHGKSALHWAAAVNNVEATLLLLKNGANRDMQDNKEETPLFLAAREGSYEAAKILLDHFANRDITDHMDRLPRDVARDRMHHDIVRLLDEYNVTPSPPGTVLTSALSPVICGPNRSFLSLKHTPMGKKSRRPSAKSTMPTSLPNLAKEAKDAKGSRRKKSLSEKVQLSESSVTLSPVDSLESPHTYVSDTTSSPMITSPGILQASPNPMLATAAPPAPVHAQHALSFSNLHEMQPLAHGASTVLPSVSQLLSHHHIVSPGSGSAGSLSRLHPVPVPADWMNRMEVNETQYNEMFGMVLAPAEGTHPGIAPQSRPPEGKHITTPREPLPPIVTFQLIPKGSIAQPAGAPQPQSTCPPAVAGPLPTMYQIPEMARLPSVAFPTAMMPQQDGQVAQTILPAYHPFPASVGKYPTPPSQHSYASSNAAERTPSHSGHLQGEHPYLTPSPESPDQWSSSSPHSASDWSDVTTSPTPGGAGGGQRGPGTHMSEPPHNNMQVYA
The target in assay [6] is Pro-neuregulin-1, membrane-bound isoform (Homo sapiens) (UniProt Q02297). The assay can be described thus: small molecules binding neuregulin-1 protein – biochemical, small-molecule microarray, fluorescence 635/667, psychiatric disease protein project, primary screen (AID 1075).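 Further: score combines 667 nm spot fluorescence with signal to noise.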 Conditions: NRG1 binding, 635 nm fluorescence, higher = more signal.
For assay [7], the system named is Neuregulin-1 EGF-like domain. As to the kind of experiment: small molecules binding NRG1 EGF domain – biochemical, small-molecule microarray, 635 nm fluorescence, primary screen (AID 1081).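 Further: binding of the protein to compounds printed on small-molecule microarray slides.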 Conditions: higher = more signal.
Assay [8] in a line: FRG1 expression reporter modulators in myotubes – cell-based, C2C12 myotubes, firefly/Renilla luciferase, luminescence, FRG1 inhibition for FSHD, primary screen (AID 1084). The settings on record: FRG1 promoter luciferase, higher = more signal, called active from +8 up or from −8 down.
Assay [9] in a line: small molecules captured by biotinylated probe aFST – biochemical, small-molecule microarray, fluorescence 635/667, stem cell growth factor project, primary screen (AID 1086).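 Further: score merges 667 nm fluorescence with signal-to-noise of each printed compound spot.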 Conditions: higher = more signal.
Assay [10] can be described thus: binders of probe aHhip on microarray, primary screen, stem cell growth factor project, biochemical, small-molecule microarray, fluorescence 635/667 (AID 1087).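 Further: score merges spot fluorescence at 667nm with spot signal to noise ratio.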 Conditions: higher = more signal.
In assay [11] the test system is PRMT1 (protein arginine N-methyltransferase 1). As to the kind of experiment: small molecules binding arginine methyltransferase PRMT1 – biochemical, small-molecule microarray, 635 nm fluorescence, primary screen (AID 1088).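 Further: binding of Prmt1 protein to compounds spotted on small-molecule microarray slides.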 The settings on record: higher = more signal.
The nature of assay [12]: growth effects on S. cerevisiae YJM789 – YJM789 clinical isolate, OD600, 24 h, basal, primary screen (AID 1089).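 Further: growth of clinical yeast isolate S. cerevisiae YJM 789 seeded 1000 cells per well; test concentration not given here.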 The settings on record: higher = more signal, called active from +8 up or from −8 down.
Assay [13] can be described thus: S. pombe growth modifiers, basal conditions – strain 972, OD600, 24 h, no modulator, primary screen (AID 1090).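 Further: basal condition with compound alone and no growth modifier present; test concentration not given here.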 The settings on record: S. pombe 972 growth, higher = more signal, called active from +8 up or from −8 down.
Assay [14] can be described thus: budding yeast growth modifiers under rapamycin – strain BY4716, OD600, 96 h, primary screen (AID 1091). Further: test concentration not given here. The settings on record: S. cerevisiae BY4716 + rapamycin, higher = more signal, called active from +8 up or from −8 down.
Assay [15] deals with Torsin-1A-interacting protein 2 (Homo sapiens) (UniProt Q8NFQ8). As to the kind of experiment: small molecules binding lysate-expressed LULL1 – cell lysate, human LULL1 lysate, 635/667 nm fluorescence, primary screen (AID 1092).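 Further: probe is lysate of COS7 cells overexpressing human LULL1; score merges per-feature 667 nm fluorescence with signal-to-noise.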 The settings on record: small-molecule microarray, hLULL1 lysate binding, 635 nm fluorescence; higher = more signal.
The nature of assay [16]: optical density change of DRC41 E. coli – strain DRC41, OD650, 24 h, E. coli filamentation project, primary screen (AID 1093).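 Further: MC1000 strain lacking acrAB efflux and sulA so SOS filamentation is blocked; test concentration not given here.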 The settings on record: E. coli DRC41 growth, higher = more signal, called active from +8 up or from −8 down.
Assay [17] is described as follows: probe aLefty2 binding to arrayed compounds – biochemical, biotinylated probe, 635/667 nm fluorescence, primary screen (AID 1094).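 Further: score merges spot fluorescence near 667 nm with spot signal-to-noise ratio.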 Conditions: small-molecule microarray, higher = more signal.
The test system of assay [18] is Noggin (protein binding on small-molecule microarray). The assay can be described thus: small molecules binding Noggin protein – biochemical, 635/667 nm fluorescence, primary screen (AID 1095).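 Further: score merges 667 nm feature fluorescence with signal to noise over triplicate slides.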 The settings on record: 635 nm fluorescence, higher = more signal.
Assay [19] concerns the target Neurogenic locus notch homolog protein 3 (Homo sapiens) (UniProt Q9UM47). The assay can be described thus: small molecules binding NOTCH3 protein – biochemical, 635/667 nm fluorescence, primary screen (AID 1096). The settings on record: small-molecule microarray, 635 nm fluorescence, higher = more signal.
A short description of assay [20]: probe aEGFR binding to arrayed compounds – biochemical, biotinylated probe, 635/667 nm fluorescence, primary screen (AID 1097).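 Further: probe is a biotinylated anti-EGFR antibody binding compounds printed on slides; score combines fluorescence near 667 nm and signal to noise of each spot.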 The settings on record: small-molecule microarray, higher = more signal.

Active and inactive are the calls of the source.

Sequence of Neurogenic locus notch homolog protein 3 (Homo sapiens) (Q9UM47 whole entry, looked up): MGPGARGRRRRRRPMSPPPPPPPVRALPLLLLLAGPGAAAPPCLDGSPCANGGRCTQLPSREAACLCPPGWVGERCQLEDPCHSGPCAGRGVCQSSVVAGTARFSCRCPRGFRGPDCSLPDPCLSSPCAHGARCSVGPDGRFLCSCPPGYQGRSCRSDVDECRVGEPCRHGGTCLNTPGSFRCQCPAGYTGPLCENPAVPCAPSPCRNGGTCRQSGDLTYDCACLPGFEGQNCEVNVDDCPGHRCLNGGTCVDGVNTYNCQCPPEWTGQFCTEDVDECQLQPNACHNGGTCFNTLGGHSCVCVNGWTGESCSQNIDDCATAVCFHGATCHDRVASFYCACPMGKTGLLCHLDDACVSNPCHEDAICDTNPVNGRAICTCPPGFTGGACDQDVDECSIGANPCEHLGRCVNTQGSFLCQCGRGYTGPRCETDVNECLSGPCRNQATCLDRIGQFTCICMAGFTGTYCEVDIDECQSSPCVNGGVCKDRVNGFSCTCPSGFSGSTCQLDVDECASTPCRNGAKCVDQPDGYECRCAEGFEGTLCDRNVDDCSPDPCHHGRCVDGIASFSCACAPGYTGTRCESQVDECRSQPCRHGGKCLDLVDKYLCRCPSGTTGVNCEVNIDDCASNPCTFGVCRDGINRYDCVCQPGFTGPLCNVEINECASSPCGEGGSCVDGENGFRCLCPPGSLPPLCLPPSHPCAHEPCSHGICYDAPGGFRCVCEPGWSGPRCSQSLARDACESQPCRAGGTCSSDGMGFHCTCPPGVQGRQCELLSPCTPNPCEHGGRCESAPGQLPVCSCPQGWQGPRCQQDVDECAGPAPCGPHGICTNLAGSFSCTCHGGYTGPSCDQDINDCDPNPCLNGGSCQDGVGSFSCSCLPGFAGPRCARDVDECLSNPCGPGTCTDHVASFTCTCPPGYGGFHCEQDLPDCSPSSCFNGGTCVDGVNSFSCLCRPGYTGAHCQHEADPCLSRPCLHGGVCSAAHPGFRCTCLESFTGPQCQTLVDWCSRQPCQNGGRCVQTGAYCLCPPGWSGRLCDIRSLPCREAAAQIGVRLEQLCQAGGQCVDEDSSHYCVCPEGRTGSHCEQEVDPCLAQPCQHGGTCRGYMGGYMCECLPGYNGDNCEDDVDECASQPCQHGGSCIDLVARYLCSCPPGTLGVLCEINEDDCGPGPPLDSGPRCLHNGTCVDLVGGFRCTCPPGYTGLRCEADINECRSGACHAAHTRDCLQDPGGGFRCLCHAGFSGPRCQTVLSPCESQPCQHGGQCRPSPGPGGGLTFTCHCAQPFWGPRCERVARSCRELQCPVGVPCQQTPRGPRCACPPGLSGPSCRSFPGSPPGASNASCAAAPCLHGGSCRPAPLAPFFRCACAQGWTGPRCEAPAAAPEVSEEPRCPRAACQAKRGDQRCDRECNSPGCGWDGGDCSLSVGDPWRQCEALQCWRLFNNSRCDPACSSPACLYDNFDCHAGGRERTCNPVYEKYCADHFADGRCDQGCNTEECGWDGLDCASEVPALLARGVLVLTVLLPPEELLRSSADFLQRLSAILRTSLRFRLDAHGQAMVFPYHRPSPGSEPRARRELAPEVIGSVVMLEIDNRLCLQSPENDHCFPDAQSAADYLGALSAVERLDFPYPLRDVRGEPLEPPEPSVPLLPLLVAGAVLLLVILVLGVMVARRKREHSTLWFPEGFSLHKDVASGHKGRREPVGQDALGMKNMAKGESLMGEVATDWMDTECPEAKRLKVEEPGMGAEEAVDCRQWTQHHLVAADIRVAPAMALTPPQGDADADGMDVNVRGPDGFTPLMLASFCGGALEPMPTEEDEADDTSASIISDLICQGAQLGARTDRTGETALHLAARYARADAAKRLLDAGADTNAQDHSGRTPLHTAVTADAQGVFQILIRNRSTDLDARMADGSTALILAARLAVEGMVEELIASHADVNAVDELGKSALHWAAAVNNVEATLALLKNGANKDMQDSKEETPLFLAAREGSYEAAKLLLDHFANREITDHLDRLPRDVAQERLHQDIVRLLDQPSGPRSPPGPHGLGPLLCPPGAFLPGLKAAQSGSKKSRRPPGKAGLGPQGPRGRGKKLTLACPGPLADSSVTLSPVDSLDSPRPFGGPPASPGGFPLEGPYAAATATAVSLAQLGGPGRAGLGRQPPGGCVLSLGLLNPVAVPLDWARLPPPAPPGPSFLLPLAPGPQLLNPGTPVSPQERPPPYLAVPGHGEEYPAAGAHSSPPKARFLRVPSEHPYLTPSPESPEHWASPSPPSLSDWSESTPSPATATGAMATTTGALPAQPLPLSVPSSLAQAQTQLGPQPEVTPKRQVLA

As for `[N-]=[N+]=NCc1ccccc1C[C@]1(C(=O)NCc2ccccc2)N=C(c2ccc(OCCCO)cc2)O[C@H]1c1ccccc1N=[N+]=[N-]`, the composite z-score in assay [1] is 0.741; in assay [2], -0.0741; in [3], -0.0231; in assay [4], 1.13; in assay [5], 1.22; in assay [6], 0.799. The composite z-score in [7] amounted to 1.01; in assay [9] it was 1.16; in [10] it was 0.295; in assay [11], 1.26; in [15] it was 3.17; in assay [17], 0.284. For the same compound, the composite z-score in assay [18] came out at 0.179; in assay [19], 0.755; in assay [20], 0.464. For the same compound, the z-score in [8] was -1.34 (inactive); in assay [12], 0.228 (inactive); in [13] it was 1 (inactive); in [14], 6.01 (inactive); in assay [16], 0.368 (inactive).

Turning to `CO[C@H]1COC(=O)[C@@H]2CCCN2C(=O)[C@@H](C)COC(=O)CC=C[C@@H]1C`, the composite z-score in assay [1] is -0.553; in assay [2], 1.69; in assay [3], -0.118; in assay [4], 0.624; in assay [5], 0.0761; in assay [6], -0.446. Further, the composite z-score in assay [7] is 0.997; in assay [9] it was 0.107; in assay [10], -0.249; in assay [11], 1.47; in assay [15], -0.652; in assay [17] it was -0.238. The composite z-score is 0.927 in [18], 0.665 in [19] and 0.0082 in assay [20]. In addition, the z-score in assay [8] was 0.36 (inactive); in assay [12], -0.62 (inactive); in assay [13], 0.0569 (inactive); in [14], -1.53 (inactive); in assay [16], 0.264 (inactive).

Take `Cn1c(=O)n2n(c1=O)[C@H]1[C@H](O)[C@@H]3O[C@@H]3C(=NOC[C@@H](O)COCc3ccco3)[C@H]1CC2`: the composite z-score was -0.319 in assay [1]; 0.614 in assay [2]; -0.0538 in [3]; 0.296 in assay [4]; 0.515 in assay [5]; -0.218 in [6]. For the same compound, the composite z-score in assay [7] was 0.276; in [9], 0.0036; in [10] it was 0.0373; in assay [11], 0.188; in assay [15], 0.14; in [17], -0.171. The values for the composite z-score in [18], in [19] and in [20] were 0.426, 0.775 and 0.0574, respectively. The z-score is -0.532 (inactive) in assay [8]; 0.0859 (inactive) in assay [12]; 0.171 (inactive) in assay [13]; -0.36 (inactive) in assay [14]; -0.0342 (inactive) in [16].

As for `O=C1C[C@@H](O)[C@@H](O)[C@@H]2[C@@H]3C(=O)N(c4cccc(Oc5ccccc5)c4)C(=O)[C@@H]3CC[C@@H]12`, the composite z-score in [1] is -0.557; in assay [2] it was 0.272; in assay [3], -0.0598; in assay [4], 0.516; in assay [5], 1.26; in assay [6], 0.713. For the same compound, the composite z-score in [7] is 1.01; in assay [9] it was 0.0399; in assay [10], 0.0659; in assay [11], 0.766; in assay [15], 1.42; in assay [17], -0.177. Besides, the results for the composite z-score in assay [18], in assay [19] and in [20] were 0.468, 1.09 and 0.126, respectively. In addition, the z-score in [8] was -0.211 (inactive); in assay [12], -0.336 (inactive); in assay [13], -0.444 (inactive); in assay [14] it was -0.622 (inactive); in assay [16], 0.185 (inactive).

On to `CCOC(=O)[C@H](Cc1ccccc1)NC(=O)CCC1CC(OC(=O)NCc2ccc3c(c2)OCO3)CC2(CCCC(COC(=O)NCc3ccccc3)O2)O1` (stereo not given in full), for which the composite z-score is -0.0824 in [1]; 0.204 in [2]; -0.0103 in [3]; 0.697 in assay [4]; 0.808 in [5]; 0.317 in [6]. For the same compound, the composite z-score in [7] is 0.718; in [9] it was 0.393; in assay [10], 0.0505; in assay [11] it was 1.06; in [15], 1.27; in assay [17] it was -0.0174. Moreover, the composite z-score in [18] was 0.573; in assay [19] it was 0.941; in [20], -0.0084. For the same compound, the z-score in assay [8] was 1.54 (inactive); in [12] it was 0.284 (inactive); in assay [13], 0.158 (inactive); in assay [14], 0.942 (inactive); in [16], 0.641 (inactive).

Source of the values: PubChem BioAssay.
